40 compounds from PubChem BioAssay (NCATS) can be followed below.

Each structure is given as a SMILES string. Results filed as inconclusive are left out. Values without a mark were called inactive. Active and inactive are the calls of the source. Calls follow the shape of the dose curve; as a rule, active = well fitted cell-killing curve with a large enough effect; inconclusive = small, poorly fitted or top-dose-only effect, or effect the other way; inactive = no such curve, though single readings can be large or run the other way.
Potency is read from the fitted curve at half-maximal effect.

The nature of the test: Quantitative High-Throughput drug screen in 47 multiple myeloma cell lines against the NCATS MIPE library collection: Karpas620_DSMZ cell viability assay (AID 1918959). Also: nearly all actives have a fitted effect of over 30% in size. The following applies: Karpas620 myeloma viability, CellTiter-Glo ATP luminescence, 48 h; series mostly up to 45.8 µM; viability (% of DMSO): at the top concentration. The text has this: PI: Beverly A. Mock Ph.D.
Laboratory of Cancer Biology and Genetics,
Center for Cancer Research, National Cancer Institute,
National Institute of Health, Bethesda, Maryland
Drug resistance and disease progression are common in multiple myeloma (MM) patients, underscoring the need for new therapeutic combinations. […] We hypothesized that effective combinations would reduce MYC expression and enhance p16 activity. […] These preclinical data identify potentially useful drug combinations for evaluation in drug-resistant MM and reveal potential mechanisms of combined drug sensitivity.
Described herein is the primary MIPE qHTS used to cherrypick compounds. Validated compounds were then further tested for potential synergistic activiy.
[1] Peat TJ, Gaikwad SM, Dubois W, Gyabaah-Kessie N, Zhang S, Gorjifard S, Phyo Z, Andres M, Hughitt VK, Simpson RM, Miller MA, Girvin AT, Taylor A, Williams D, D'Antonio N, Zhang Y, Rajagopalan A, Flietner E, Wilson K, Zhang X, Shinn P, Klumpp-Thomas C, McKnight C, Itkin Z, Chen L, Kazandijian D, Zhang J, Michalowski AM, Simmons JK, Keats J, Thomas CJ, Mock BA. Drug combinations identified by high-throughput screening promote cell cycle transition and upregulate Smad pathways in myeloma. Cancer Lett. 2023 Aug 1;568:216284. doi: 10.1016/j.canlet.2023.216284. Epub 2023 Jun 24. PMID: 37356470; PMCID: PMC10408729.
SEQUENCE No. (e.g., 1, 2, 3, etc.); […] (e.g., Cells, Incubation, Reagent, etc.); VALUE and DESCRIPTION.
1; Cells; 5 uL; white, solid bottom 1536-well Greiner assay plate.
2; Compounds; 23 nL; Kalypsis pin tool (Wako USA) equipped with a 1536-well pin head to transfer to the assay plates.
3; Incubation; 48 hours; 37C incubation.
4; Reagent;5uL; CellTiter Glo (Promega).
5; Detector; 425V; Luminescence; Viewlux PerkinElmer.
NOTES (numbers refer to Sequence numbers above)
1. The cell-based screening methods employed in this study were like those previously published. Briefly, the corresponding myeloma cell lines were screened in 1,536-well plates with 500 cells, 5-uL per well for inhibition of cell viability (assessed by measuring ATP levels with CellTiterGlo).
2. NCATS MIPE 4.0 library of approved and investigational drugs were added using the Kalypsis pin tool. Wells treated with DMSO only for 100% viability and media only wells for 0% viability were used as controls.
3. The assay plates were covered and incubated for 48 hours in a 37C, 5% CO2 incubator with controlled humidity.
4. After 48 hours, CellTilter-GloTM luminescent substrate mix (Promega) reagent was added to the assay plate and plates we incubated for 5 min at room temperature.
5. Signal was measured as median relative luminescence units on a ViewLux (PerkinElmer) multiplate reader.
[1] Heske CM, Davis MI, Baumgart JT, Wilson K, Gormally MV, Chen L, Zhang X, Ceribelli M, Duveau DY, Guha R, Ferrer M, Arnaldez FI, Ji J, Tran HL, Zhang Y, Mendoza A, Helman LJ, Thomas CJ. Matrix Screen Identifies Synergistic Combination of PARP Inhibitors and Nicotinamide Phosphoribosyltransferase (NAMPT) Inhibitors in Ewing Sarcoma. Clin Cancer Res. 2017 Dec 1;23(23):7301-7311. doi: 10.1158/1078-0432.CCR-17-1121. Epub 2017 Sep 12. PMID: 28899971; PMCID: PMC6636827.
(Cellular ATP, detected with luciferase, serves as a proxy for viable cell number.)
Consider `CN1C2CCC1CC(OC(=O)C(CO)c1ccccc1)C2` (stereo not given), for which the “viability (% of DMSO)” value was 94.7%.

Consider `Cc1ccc(-c2cc(C(F)(F)F)nn2-c2ccc(S(N)(=O)=O)cc2)cc1`, for which the “viability (% of DMSO)” value is 101%.

In the case of `N[C@@H](Cc1c[nH]c2ccc(O)cc12)C(=O)O`, the “viability (% of DMSO)” value was 97.8%.

For `O=C1N(c2ccccc2)c2ccccc2C1(Cc1ccncc1)Cc1ccncc1`, the “viability (% of DMSO)” value is 143%.

Take `NS(=O)(=O)c1cc2c(cc1Cl)NCNS2(=O)=O`: the “viability (% of DMSO)” value was 111%.

Consider `Cc1cn([C@H]2C[C@H](N=[N+]=[N-])[C@@H](CO)O2)c(=O)[nH]c1=O`, for which the “viability (% of DMSO)” value was 103%.

Consider `COc1ccc2[nH]cc(CCNC(C)=O)c2c1`, for which the “viability (% of DMSO)” value was 109%.

For the compound `Cc1cn([C@H]2C=C[C@@H](CO)O2)c(=O)[nH]c1=O`, the “viability (% of DMSO)” value is 114% [at 92.2 µM].

`CN1CCN(CCCN2c3ccccc3Sc3ccc(Cl)cc32)CC1`: the Potency is 4.18 µM (active).

For `CN1CCN2c3ccccc3Cc3ccccc3C2C1` (stereo not given), the “viability (% of DMSO)” value was 117%.

Regarding `Clc1ccc(C(c2ccccc2Cl)C(Cl)Cl)cc1` (stereo not given), the “viability (% of DMSO)” value was 98.1%.

As to `CN(C)C(=O)C(CCN1CCC(O)(c2ccc(Cl)cc2)CC1)(c1ccccc1)c1ccccc1`, the “viability (% of DMSO)” value is 103%.

As to `COC(=O)Nc1nc2ccc(C(=O)c3cccs3)cc2[nH]1`, the Potency is 0.0017 µM (active).

For `CC12CC3CC(C)(C1)CC(N)(C3)C2`, the “viability (% of DMSO)” value was 119%.

For `CCC1(c2ccccc2)C(=O)NCNC1=O`, the “viability (% of DMSO)” value is 94%.

Regarding `CC(C)C(=O)Nc1ccc([N+](=O)[O-])c(C(F)(F)F)c1`, the Potency is 1.05 µM (active).

Regarding `O=C1c2c(O)ccc(O)c2C(=O)c2c(NCCNCCO)ccc(NCCNCCO)c21`, the Potency was 5.26 µM (active).

As for `NC(=O)NO`, the Potency was 3.72 µM (active).

In the case of `Cc1cc(C(C)(C)C)cc(C)c1CC1=NCCN1`, the “viability (% of DMSO)” value was 101%.

`CC1(CN2CCC(n3c(=O)[nH]c4ccccc43)CC2)OCc2ccccc2-n2cccc21` (stereo not given): the “viability (% of DMSO)” value was 98.8%.

On to `CCN1CCCC1CNC(=O)c1cc(S(=O)(=O)CC)c(N)cc1OC` (stereo not given), for which the “viability (% of DMSO)” value is 117%.

As for `Cn1cnc2c1c(=O)[nH]c(=O)n2C`, the Potency is 7.43 µM (active).

Take `NC(CO)C(=O)NNCc1ccc(O)c(O)c1O` (stereo not given): the “viability (% of DMSO)” value was 99.8%.

Turning to `CC(CCc1ccc(O)cc1)NCCc1ccc(O)c(O)c1` (stereo not given), the Potency was 13.2 µM (active).

Consider `Nc1c2c(nc3ccccc13)CCCC2`, for which the “viability (% of DMSO)” value was 111%.

As to `COc1ccc2c(c1)c(CC(=O)O)c(C)n2C(=O)c1ccc(Cl)cc1`, the “viability (% of DMSO)” value is 77.7%.

Consider `Cc1cc(C(C)(C)C)c(O)c(C)c1CC1=NCCN1`, for which the “viability (% of DMSO)” value is 115%.

For the compound `C[C@](N)(Cc1ccc(O)c(O)c1)C(=O)O`, the “viability (% of DMSO)” value was 90%.

With `CC[N+](CC)(CC)CCOc1cccc(OCC[N+](CC)(CC)CC)c1OCC[N+](CC)(CC)CC`, the “viability (% of DMSO)” value is 111%.

As for `CCOC(=O)Nc1ccc(NCc2ccc(F)cc2)nc1N`, the Potency is 20.9 µM (active).

In the case of `CC[C@@]1(O)C(=O)OCc2c1cc1n(c2=O)Cc2cc3c(CN(C)C)c(O)ccc3nc2-1`, the Potency is 3.72 µM (active).

`CC(=O)OCC(CCn1cnc2cnc(N)nc21)COC(C)=O`: the “viability (% of DMSO)” value was 117%.

For the compound `CNCCCC12CCC(c3ccccc31)c1ccccc12`, the Potency is 26.4 µM (active).

With `COc1cc2nc(N(C)CCCNC(=O)C3CCCO3)nc(N)c2cc1OC` (stereo not given), the “viability (% of DMSO)” value was 112%.

As to `CN(CCOc1ccc(NS(C)(=O)=O)cc1)CCc1ccc(NS(C)(=O)=O)cc1`, the “viability (% of DMSO)” value was 101%.

On to `CC(C)NCC(O)COc1ccc(CCOCC2CC2)cc1` (stereo not given), for which the “viability (% of DMSO)” value was 101%.

For `O=C(c1ccc(F)cc1)C1CCN(CCn2c(=O)[nH]c3ccccc3c2=O)CC1`, the “viability (% of DMSO)” value was 121%.

With `CC(C)Cc1ccc(C(C)C(=O)O)cc1` (stereo not given), the “viability (% of DMSO)” value is 105% [at 23.2 µM].

`Clc1ccc2c(c1)C(N1CCNCC1)=Nc1ccccc1O2`: the “viability (% of DMSO)” value was 123%.

Regarding `O=C(c1ccc(OCCN2CCCCC2)cc1)c1c(-c2ccc(O)cc2)sc2cc(O)ccc12`, the Potency was 26.4 µM (active).
